SMN2 splice enh: SMN2 splice variant enhancement; HEK293 SMN2-luciferase splicing reporter, luminescence, 30-36 h; Potency, µM (doses to about 46.1 µM), for inactives: at the highest dose activity change, positive = activation, usual class: activators; 210,000 tested, 2.8% active; AID 1458; further: % of control where 0% means no effect; nearly all actives have a fitted effect of over 55% in size
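HEK293 cells carry an SMN2 minigene-luciferase reporter in which exon 7 inclusion puts luciferase in frame. Cells were seeded at 2000 cells/well, attached for 10-12 hours, then exposed to compounds for 30-36 hours at 37C before ONE-Glo luminescence.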
FLuc counter: inhibits or activates purified firefly luciferase, miR-21 counter-screen | AID 588342 | 360,000 tested, 6.9% active | purified FLuc, Km substrates, luminescence inhibition | Potency, µM (highest dose often 57.5 µM), without a hit: top-dose activity change, negative = inhibition, usual class: inhibitors | P08659;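 further: plate controls were vehicle for no effect and reference inhibitor for full effect; nearly all actives have a fitted effect of over 55% in size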
Target sequence (P08659 whole entry, looked up): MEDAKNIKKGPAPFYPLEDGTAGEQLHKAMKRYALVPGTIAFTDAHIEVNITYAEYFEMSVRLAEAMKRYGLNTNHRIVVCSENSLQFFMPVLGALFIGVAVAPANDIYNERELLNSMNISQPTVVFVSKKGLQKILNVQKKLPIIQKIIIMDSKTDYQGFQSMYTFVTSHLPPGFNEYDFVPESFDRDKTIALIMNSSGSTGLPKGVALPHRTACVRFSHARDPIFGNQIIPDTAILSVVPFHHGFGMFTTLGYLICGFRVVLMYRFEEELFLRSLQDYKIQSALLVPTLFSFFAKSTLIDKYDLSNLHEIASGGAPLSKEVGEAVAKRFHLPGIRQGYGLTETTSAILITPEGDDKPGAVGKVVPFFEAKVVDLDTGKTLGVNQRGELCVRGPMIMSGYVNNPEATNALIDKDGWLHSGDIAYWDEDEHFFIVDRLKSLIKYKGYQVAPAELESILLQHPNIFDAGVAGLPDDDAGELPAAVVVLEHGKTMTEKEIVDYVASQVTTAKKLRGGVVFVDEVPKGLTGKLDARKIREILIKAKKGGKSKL
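Biochemical qHTS of compounds, final roughly 60 µM downward over six points, against 10 nM purified firefly luciferase using Km concentrations of substrates (10 uM D-luciferin, 10 uM ATP) in Tris acetate pH 7.5 buffer; luminescence output.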
ELG1 genotoxic: inducers of genotoxicity in HEK293T ELG1-luciferase cells. HEK293T ELG1-luciferase reporter, luminescence, 16 h. 330,000 tested, 1.3% active. Potency, µM (series often up to 46 µM), for the others: top-dose activity change, positive = activation, hits mostly activators; further: % of control where 0% means no effect; nearly all actives have a fitted effect of over 60% in size
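DMSO vehicle served as control against compound-treated ELG1-luciferase HEK293T cells; exposure lasted 16 hr at 37 °C and 5% CO2, followed by ONE-Glo luminescence detection after 30 min.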
Luc counter: Kinase-Glo luciferase inhibition (counter-screen) | Q27757 | Kinase-Glo luciferase, ATP luminescence, 8 min | Potency, µM (doses to about 38.3 µM), for inactives: top-dose activity change, negative = inhibition, actives largely listed as inhibitors | 200,000 tested, 0.28% active | AID 1379; further: on the % scale 0 is the no-effect control and ±100 the full control effect; nearly all actives have a fitted effect of over 60% in size
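Recombinant Kinase-Glo luciferase, 10 uM ATP (linear range), luciferin; imidazole pH 7.2 / KCl / MgCl2 / Tween / BSA buffer; 8 min RT; luminescence.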
Rab9 prom act: Rab9 promoter activation; Huh7 Rab9 promoter-luciferase reporter, luminescence, 24 h; Potency, µM (doses to about 9.22 µM), without a hit: at the top dose activation, negative = inhibition, most hits filed as activators; 320,000 tested, 2.8% active; AID 485297; further: % of control where 0% means no effect; nearly all actives have a fitted effect of over 60% in size
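Cells were plated at 1500 per well in reduced-serum medium with 10% FBS and left 2 h. Compound in DMSO was then added for 24 h at 37 °C. Reporter signal was read by luminescence after 10 min with luciferase detection reagent.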
NPC1 prom act: activates the NPC1 promoter; Potency, µM (series often up to 9.22 µM), for inactives: at the top dose activation, hits mostly activators; AID 485313; Huh7 NPC1 promoter luciferase reporter, 24 h; 320,000 tested, 2.4% active; further: % of control where 0% means no effect; nearly all actives have a fitted effect of over 60% in size
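Quantitative HTS used a cell-based reporter: Huh7 cells stably bearing the NPC1 promoter upstream of luciferase were treated with compounds for 24 h, and promoter activation was read as luminescence.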
Starred values were filed as active, the others as inactive; [ ] = another dose, or the depositor's remark. Sampled rows, rich in hits. Any-hit rate of the full collection: about 7.3%. The call rests on the fitted dose curve; in most records, active means well fitted curve in the direction sought with a large enough effect; inconclusive means small, poorly fitted or top-dose-only effect, or another doubt; inactive means no such curve, though single readings can be large; an effect the other way counts as inactive or inconclusive. Potency means the concentration at half of the fitted maximal effect.

For COc1ccc(-n2ncc(C(=O)NCc3cccs3)c2C2CCN(C(=O)OC(C)(C)C)CC2)cc1 the results were FLuc counter 0%.
CCOc1ccc(NC(=O)Cc2coc3ccc(C)cc23)cc1 was read as SMN2 splice enh 28% and FLuc counter -2%.
`Cc1oc2ncn(CC(C)C)c(=O)c2c1C(=O)NC(C)c1ccccc1` (stereo not given) gave FLuc counter -7%.
For Cc1ccsc1CN1CCc2nc(Nc3ccccc3)ncc2C1 the results were FLuc counter 12µM*.
`COc1ccccc1N1CCN(c2ncnc3c2cnn3-c2cc(Cl)ccc2C)CC1` gave FLuc counter 1%.
Screening Cc1cc(NC(=O)CCSc2ccccc2)ccc1Br returned SMN2 splice enh inconclusive, FLuc counter 24µM*, ELG1 genotoxic inconclusive, Luc counter 1%, Rab9 prom act 20% and NPC1 prom act 14%.
`COc1ccc(C(=O)Nc2cccc(C)c2)cc1` gave SMN2 splice enh 11µM*, FLuc counter 3.4µM*, ELG1 genotoxic inconclusive, Luc counter inconclusive, Rab9 prom act 1.3µM* and NPC1 prom act 1.3µM*.
C=CCOC(=O)N[C@H](c1ccccc1)C(C(C)=O)C(C)=O was read as SMN2 splice enh 8% and Luc counter 5%.
`COc1ccc(CN(C)S(=O)(=O)c2nnc(NC(=O)C(C)C)s2)cc1OC` gave FLuc counter -4%.
Screening CC(C)=N[C@H](C(=O)O)C(C)(C)S returned SMN2 splice enh -15%[9.22 µM] and Luc counter 0%[7.66 µM].
COC(=O)c1ccc(OC(=O)/C=C/c2ccco2)cc1 was read as FLuc counter 2.4µM*, ELG1 genotoxic 3%, Rab9 prom act 1% and NPC1 prom act 0%.
Screening Cc1ccc(C(=O)Nc2c(C(=O)NCc3ccc(Cl)cc3)sc3nc(C)cc(C)c23)cc1 returned SMN2 splice enh 10% and FLuc counter -2%.
Screening COc1ccc(C(=O)C(OC(=O)c2ccccc2Cl)c2ccccc2)cc1 (stereo not given) returned SMN2 splice enh 65%, FLuc counter 13µM*, ELG1 genotoxic inconclusive, Luc counter 1%, Rab9 prom act 4µM* and NPC1 prom act inconclusive.
`Cc1scc(C(=O)N/N=C/c2ccc([N+](=O)[O-])o2)c1C` gave FLuc counter -22%, ELG1 genotoxic -15%, Rab9 prom act -31% and NPC1 prom act -20%.
For S=C(NCCc1ccccc1)N/N=C/c1ccc(Cl)cc1 the results were FLuc counter -17%, ELG1 genotoxic -1%, Rab9 prom act 0% and NPC1 prom act -3%.
For COc1ccc(N=Cc2nc(-c3ccccc3)oc2OC(C)=O)cc1 the results were FLuc counter -10%, ELG1 genotoxic 0%, Rab9 prom act 2% and NPC1 prom act 2%.
For Cc1ccc(C2CCN(C(=O)Nc3ccc(C)c(C)c3)C2)cc1 (stereo not given) the results were FLuc counter 12µM*.
For CC(C)CN1C(=O)c2ccc(C(=O)Nc3nccs3)cc2C1=O the results were SMN2 splice enh 6%, FLuc counter 6.7µM*, ELG1 genotoxic inconclusive, Luc counter 0%, Rab9 prom act inconclusive and NPC1 prom act inconclusive.
O=C(NCCc1ccccc1)c1oc2ccccc2c1COc1ccccc1 was read as SMN2 splice enh -16%, FLuc counter inconclusive, ELG1 genotoxic -1%, Luc counter -1%, Rab9 prom act -2% and NPC1 prom act -1%.
For Cc1ccc(-c2nc3sc4c(c3c(=O)n2N)CCCC4)cc1 the results were SMN2 splice enh 11µM*, FLuc counter 2.1µM*, ELG1 genotoxic inconclusive, Luc counter -4%, Rab9 prom act 0.63µM* and NPC1 prom act 1.3µM*.
For C/C(=N/NC(=O)c1cc(C(C)C)[nH]n1)c1cccs1 the results were SMN2 splice enh 11µM*, FLuc counter 5.4µM*, ELG1 genotoxic inconclusive, Luc counter -18%, Rab9 prom act 0.5µM* and NPC1 prom act 0.4µM*.
For COc1ccc2nc(-c3ccccc3)[nH]c2c1 the results were SMN2 splice enh 6.3µM*, FLuc counter 2.1µM*, ELG1 genotoxic 1.3µM*, Luc counter inconclusive, Rab9 prom act 1.6µM* and NPC1 prom act 2.8µM*.
CCS(=O)(=O)N1CCC2(CC1)OC(=O)C(C)=C2C(=O)NCc1ccccc1C was read as FLuc counter -10%.
`Cc1occc1-c1nnc(SC(C)C(=O)Nc2ccccc2F)o1` (stereo not given) gave FLuc counter 2%, ELG1 genotoxic inconclusive, Rab9 prom act 2.8µM* and NPC1 prom act inconclusive.
Screening COc1ccc(-c2nc(N/N=C(\C)c3ccc(O)cc3)c3ccccc3n2)cc1 returned FLuc counter 1.7µM*, ELG1 genotoxic -9%, Rab9 prom act 4% and NPC1 prom act -3%.
For Cc1cc(NC(=O)CSc2nc3c(C)ccc(C)c3cc2C#N)no1 the results were FLuc counter 0%, ELG1 genotoxic 17%, Rab9 prom act 0% and NPC1 prom act -16%.
`COc1ccc2nc3sc(C(=O)NCc4cccs4)c(N)c3cc2c1` gave SMN2 splice enh 3.5µM*, FLuc counter 0.76µM*, ELG1 genotoxic inconclusive, Luc counter -8%, Rab9 prom act 4µM* and NPC1 prom act 3.5µM*.
Cc1ccccc1C(=O)Nc1ccc(OCc2cc(=O)n3ccccc3n2)cc1 was read as FLuc counter -4%.
`Cn1cccc1C(=O)C(=O)Nc1cc(Cl)cc(Cl)c1` gave SMN2 splice enh -4%, FLuc counter inconclusive, ELG1 genotoxic 25%, Luc counter 11µM*, Rab9 prom act inconclusive and NPC1 prom act inconclusive.
`CC(NC(=O)/C(=C\c1cccc([N+](=O)[O-])c1)NC(=O)c1ccco1)C(=O)O` (stereo not given) gave SMN2 splice enh -21%, FLuc counter 15µM*, ELG1 genotoxic -1%, Luc counter -6%, Rab9 prom act 2% and NPC1 prom act -1%.
`CCOc1ccc(N=CC2=C(O)CC(C)(C)CC2=O)cc1` gave SMN2 splice enh -10%, FLuc counter 24µM*, ELG1 genotoxic inconclusive, Luc counter 13%, Rab9 prom act -2% and NPC1 prom act -2%.

Screens: PubChem BioAssay, National Center for Advancing Translational Sciences (NCATS)
